# Inconclusive results are not listed. Active and inactive are the calls of the source. Rule for the calls: active = hit-call score of the fitted dose curve at least 0.9, where 1 is the maximum; inconclusive = response in the unintended direction; inactive = score below 0.9.
# Target: human Serum/Glucocorticoid Regulated Kinase 1 (SGK1), SGK1 (gene 6446) (UniProt O00141)
# Test: NVS_ENZ_hSGK1: NovaScreen (NVS) Enzymatic Assay for human Serum/Glucocorticoid Regulated Kinase 1 (SGK1)
# Description: NVS_ENZ_hSGK1 is a biochemical, single-readout assay that uses extracted gene-proteins in a cell-free assay. Measurements were taken 1 hour after chemical dosing in a 96-well plate.NVS_ENZ_hSGK1 is one of one assay component(s) measured or calculated from the NVS_ENZ_hSGK1 assay. It is designed to make measurements of enzyme activity, a form of enzyme reporter, as detected with fluorescence intensity signals by Fluorescence and electrophoretic mobility shift technology.Data from the assay component NVS_ENZ_hSGK1 was analyzed into 1 assay endpoint. This assay endpoint, NVS_ENZ_hSGK1, was analyzed in the positive analysis fitting direction relative to DMSO as the negative control and baseline of activity. Using a type of enzyme reporter, loss-of-signal activity can be used to understand changes in the enzymatic activity as they relate to the gene SGK1. Furthermore, this assay endpoint can be referred to as a primary readout, because this assay has produced […] where this one serves a enzymatic activity function. To generalize the intended target to other relatable targets, this assay endpoint is annotated to the kinase intended target family, where the subfamily is serine/threonine kinase.
# Binding assays used specific radioligands (tritiated, iodinated) with non-radioactive competitive displacement ligands in agonist or antagonist protocols (as indicated) and various reference compounds and inhibitors to titrate specific binding to receptors and transporters. Most enzyme assays (CYPs, kinases, phosphatases, proteases, HDACs) used recombinant protein and specific substrates (fluorescence mostly, some colorimetric and radioactive) and inhibitors, followed by a biochemical separation of substrate and product. All assays for the biochemical HTS were initially run in duplicate at a single concentration (10 uM for CYP450 assays and 25 uM for all others). Assay-chemical combinations meeting a pre-defined threshold (e.g., 30% inhibition and other criteria defined below) were then run in singleton concentration-response format with maximum concentration of 20 uM for CYPs and 50 uM for all others. Each assay was run with positive and negative controls, and concurrent controls on every plate. The follow-up (secondary) screen tested active chemical-pairs in concentration series, as well as a few additional assays not tested in the primary screen, some selected negative inactives, and several cases re-run in the concentration series for confirmatory purposes.
# Chain of human Serum/Glucocorticoid Regulated Kinase 1 (SGK1), SGK1 (gene 6446) (O00141 whole entry, looked up): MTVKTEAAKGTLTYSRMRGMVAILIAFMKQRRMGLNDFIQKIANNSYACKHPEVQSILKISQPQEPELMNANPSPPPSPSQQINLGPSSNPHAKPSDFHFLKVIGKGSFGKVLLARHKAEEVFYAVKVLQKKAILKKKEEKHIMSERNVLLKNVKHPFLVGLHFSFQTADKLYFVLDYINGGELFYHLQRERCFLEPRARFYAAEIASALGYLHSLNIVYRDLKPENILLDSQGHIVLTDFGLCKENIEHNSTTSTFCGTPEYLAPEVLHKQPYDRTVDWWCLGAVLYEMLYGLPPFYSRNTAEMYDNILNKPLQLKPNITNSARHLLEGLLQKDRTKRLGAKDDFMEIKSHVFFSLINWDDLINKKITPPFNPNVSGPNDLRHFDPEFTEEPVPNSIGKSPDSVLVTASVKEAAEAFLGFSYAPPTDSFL
SMILES,AC50,outcome
O=S(=O)(O)C(F)(F)C(F)(F)C(F)(F)C(F)(F)C(F)(F)C(F)(F)C(F)(F)C(F)(F)F,26.2 µM (active),–
N#Cc1c(Cl)c(Cl)c(Cl)c(C#N)c1Cl,19.8 µM (active),–
Nc1c(Cl)cc([N+](=O)[O-])cc1Cl,–,inactive
COC(=O)c1ccccc1S(=O)(=O)NC(=O)N(C)c1nc(C)nc(OC)n1,–,inactive
CCCC(=NOCC)C1=C(O)CC(CC(C)SCC)CC1=O (centres undefined),–,inactive
OC(c1ccc(Cl)cc1)(c1ccc(Cl)cc1)C(Cl)(Cl)Cl,–,inactive
COP(=S)(OC)Oc1ccc([N+](=O)[O-])cc1,–,inactive
CCNc1nc(Cl)nc(NCC)n1,–,inactive
CNC(=S)S,–,inactive
CC(C)OC(=O)Nc1cccc(Cl)c1,–,inactive
S=C1NCCN1,–,inactive
O=C(O)COc1ccc(Cl)cc1Cl,–,inactive
O=C(O)C(F)(F)C(F)(F)C(F)(F)C(F)(F)C(F)(F)C(F)(F)C(F)(F)F,–,inactive
CC(Oc1cccc(Cl)c1)C(=O)O (centres undefined),–,inactive

# — PubChem BioAssay AID2283220 (EPA ToxCast)
